BoNT-F LC inh: BoNT/F light chain protease inhibitors, primary screen, biochemical, flow cytometry, MLPCN library. inhibition, % at 10 µM. actives 0.22% (n = 360,000). Multiplex microsphere protease cleavage assay; in the data active means inhibition above about 35%, passing the limit was not always enough; inconclusive means no clear call, values can overlap the other calls; further: plate controls were buffer without enzyme for full effect and enzyme alone for no effect
BoNT-A LC inh2: BoNT/A light chain protease inhibitors, primary screen, biochemical, flow cytometry, MLPCN library. multiplex microsphere protease substrate cleavage. inhibition, % at 10 µM. actives 0.17% (n = 360,000). AID 588499, 2011; further: plate controls were buffer without enzyme for full effect and enzyme alone for no effect
Anthrax LF prot: Bacillus anthracis LF protease inhibitors, primary screen, biochemical, multiplex microsphere, MLPCN library. multiplex microsphere protease cleavage assay. inhibition, % at 10 µM. actives 0.12% (n = 360,000); further: plate controls were buffer without enzyme for full effect and enzyme alone for no effect
BH1578 lux ind: inducers of Vibrio cholerae quorum light production without autoinducers, primary screen, BH1578 luxS cqsA deficient, single point; V. cholerae BH1578 lux reporter, luminescence, 6 h; activation, % at 18.7 µM; actives 0.16% (n = 350,000); AID 588436, 2011; in the data active means activation mostly above about 9.7%, no sharp cut-off; inconclusive means no clear call, values can overlap the other calls; inactive means mostly below about 3.7%
MazEF act: activators of E. coli MazEF toxin-antitoxin RNase, primary screen, biochemical, fluorescence, uHTS. Endoribonuclease toxin MazF (Escherichia coli (strain K12)), P0AE70. FAM/BHQ RNA-DNA oligo cleavage fluorescence, 5 h. activation, % at 20 µM. actives 0.32% (n = 350,000). AID 504720, 2011; in the data active means activation above about 50%
Target sequence (P0AE70 whole entry, looked up): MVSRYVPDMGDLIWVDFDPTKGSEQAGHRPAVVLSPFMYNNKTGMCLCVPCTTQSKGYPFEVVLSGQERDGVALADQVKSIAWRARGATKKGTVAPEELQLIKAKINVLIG
Bead autofluor: counter-screen for toxin protease inhibitors: compound fluorescence | actives 3.1% (n = 360,000) | compound autofluorescence counterscreen, microsphere flow cytometry; hits give high values | AID 624483 | fluorescence intensity (test concentration not listed); in the data active means fluorescence intensity above about 16000; inconclusive means no clear call, values can overlap the other calls
* marks the source's active call; other numbers are inactive results; i = inactive; ? = inconclusive; . = no result shown. Hits are enriched below; roughly 3.9% of the tested compounds scored in any of these assays. Unless noted, no stated cut-off is given here; in the data, active means inhibition above about 30%; inconclusive means no clear call, values can overlap the other calls; inactive means below that.

SMILES	BoNT-F LC inh	BoNT-A LC inh2	Anthrax LF prot	BH1578 lux ind	MazEF act	Bead autofluor
CCOc1ccc(N2C(=O)CC(/C=C3/N(C)c4ccccc4C3(C)C)C2=O)cc1 (centres undefined)	-11.1	2.6	0.8	-0.3	-2.5	2652
CCOC(=O)c1cnc(-n2nc(C)cc2C)nc1NCCO	-1.5	-1.1	-1.2	i	-12.8	22604*
O=C(NCCCN1CCc2ccccc2C1)Nc1ccc(Cl)cc1	-6.1	-4.0	-1.3	-0.2	-6.3	22133*
O=C(CSc1nnc(-c2ccncc2)o1)Nc1cc(Cl)ccc1C(=O)O	-14.3	0.0	-0.5	-1.7	-12.2	3281
CC(C)(C)NC(=O)CSc1nnc(-c2ccco2)n1Cc1ccco1	-1.4	-1.1	-4.0	i	0.3	16522*
OC(COc1ccc2cc(Br)ccc2c1)CN1CCCC1 (centres undefined)	-5.3	-3.4	-4.2	-0.2	7.7	23249*
CC(NC(=O)CSc1nc2c(c(C(F)(F)F)n1)CCc1ccccc1-2)c1ccccc1 (centres undefined)	3.1	0.0	-0.6	.	-2.4	3151
COc1cccc(-c2nnc(SCC(=O)OC(C)C)n2N)c1	-2.5	-0.9	-2.9	-2.6	-6.1	19700*
CN=Cc1nc(-c2ccccc2)oc1O	20.8	-0.6	-6.5	0.7	-6.4	3683
CC1(C(=O)NCC2CC2)Cc2c(-c3ccc4c(c3)OCO4)ccnc2O1 (centres undefined)	-0.2	-0.3	-3.3	i	.	2947
CCOC(=O)c1c(C)c(C(=O)NCCN2CCOCC2)c(C)n1C	13.0	12.6	-14.1	i	0.4	13279
COc1ccc(C)cc1NC(=O)CN(C)S(=O)(=O)c1cccs1	-7.0	0.6	-3.3	i	8.2	4852
Cn1c(-c2ccc(F)cc2)cnc1NCc1ccc(F)cc1	-2.9	0.9	0.7	2.9	3.2	3782
O=C(NCc1ccccc1)C(c1ccccc1)N(C(=O)c1csnn1)C1CC1 (centres undefined)	-7.0	-0.3	-8.0	i	-1.8	4029
CC(=O)Nc1cc(C(F)(F)F)ccc1OCCOc1ccccc1	1.5	?	-3.5	i	5.6	21706*
CCOC(=O)c1[nH]c(=S)[nH]c1C	-5.4	-0.3	-7.9	i	2.5	3614
Cc1noc(C)c1C(=O)N1CCN(C(=O)c2sc3cc(Cl)ccc3c2Cl)CC1	1.3	2.4	-8.8	-0.6	0.1	18980*
CCC1(CC)NC(=O)N(CC(=O)OCC(=O)NC(=O)c2ccc(Cl)cc2)C1=O	-0.8	-0.7	-3.0	-0.4	-15.3	4038
O=Nc1c(O)n(Cc2cccc(Cl)c2)c2ccccc12	-17.1	0.0	1.5	30.4*	1.6	9501
Cc1ccc(C(=O)Nc2cc(=O)n(C)c(=O)n2C)o1	-0.4	?	-2.2	i	0.4	22513*
Cc1ccccc1NC(=O)OCc1cn(-c2ccc(Cl)cc2)nn1	1.3	-0.1	-4.1	i	3.8	22413*
CN(C)CCCOC(=O)c1sc2ccccc2c1Cl	-5.9	-0.2	1.2	0.3	4.5	4382
O=C(COC(=O)/C=C/c1cccc(F)c1)NC1CCCCCC1	-1.8	1.0	1.1	i	6.4	3766
CC(=O)c1c(C)[nH]c(C(=O)CSc2nnc(-c3cccs3)n2Cc2ccccc2)c1C	-6.9	0.3	-1.7	-0.1	-5.2	11137
CCc1ccc(NC(=O)CCC(=O)Nc2nnc(C(F)(F)F)s2)cc1	-7.8	1.9	-0.7	-0.9	4.2	5289
SMILES	BoNT-F LC inh	BoNT-A LC inh2	Anthrax LF prot	BH1578 lux ind	MazEF act	Bead autofluor
CC(C)c1cc(C(F)(F)F)nc(NNc2nc(C(C)C)cc(C(F)(F)F)n2)n1	-2.9	-0.2	-8.5	-0.1	-0.3	3496
O=C1OC(c2cccc([N+](=O)[O-])c2)C2(CCCC2)C(=O)C12CCCCC2 (centres undefined)	-4.1	0.0	0.9	-0.2	0.0	2096
CCN(CC)c1ccc(NC(=O)c2ccc(Br)o2)c(C)c1	-2.7	-0.9	-2.6	-0.4	2.0	20876*
CCNC(=O)C1CCCN(c2nc(C)cc(C)n2)C1 (centres undefined)	-1.5	-0.1	-1.0	-0.2	2.5	4365
O=C1C2C3C=CC(CC3)C2C(=O)N1c1ccc(Cl)cc1 (centres undefined)	.	.	.	-0.4	7.0	.
CSc1ccc(NC(=O)N2CCN(c3nc4ccccc4s3)CC2)cc1	-9.6	?	-3.9	i	2.5	21539*

High-throughput results (PubChem BioAssay)
